The supplement of paper PMC11732987, “Enantioselective OTUD7B fragment discovery through chemoproteomics screening and high-throughput optimisation” (Communications Chemistry, 2025)

How the values were obtained:
Assay in all cases: log2 ratio of Biotin-Ahx-Ub-VS probe labelling (fragment/DMSO); higher = less target engagement (more negative = stronger competition), active = hit call of the paper (q ≤ 0.05, log2 ratio ≤ -1)
Conditions in all cases: compound concentration: 200 uM; treatment time: 3 h
ALG13 = biological target: T1, ALG13 (UniProt Q9NP73)
T1 sequence (whole entry): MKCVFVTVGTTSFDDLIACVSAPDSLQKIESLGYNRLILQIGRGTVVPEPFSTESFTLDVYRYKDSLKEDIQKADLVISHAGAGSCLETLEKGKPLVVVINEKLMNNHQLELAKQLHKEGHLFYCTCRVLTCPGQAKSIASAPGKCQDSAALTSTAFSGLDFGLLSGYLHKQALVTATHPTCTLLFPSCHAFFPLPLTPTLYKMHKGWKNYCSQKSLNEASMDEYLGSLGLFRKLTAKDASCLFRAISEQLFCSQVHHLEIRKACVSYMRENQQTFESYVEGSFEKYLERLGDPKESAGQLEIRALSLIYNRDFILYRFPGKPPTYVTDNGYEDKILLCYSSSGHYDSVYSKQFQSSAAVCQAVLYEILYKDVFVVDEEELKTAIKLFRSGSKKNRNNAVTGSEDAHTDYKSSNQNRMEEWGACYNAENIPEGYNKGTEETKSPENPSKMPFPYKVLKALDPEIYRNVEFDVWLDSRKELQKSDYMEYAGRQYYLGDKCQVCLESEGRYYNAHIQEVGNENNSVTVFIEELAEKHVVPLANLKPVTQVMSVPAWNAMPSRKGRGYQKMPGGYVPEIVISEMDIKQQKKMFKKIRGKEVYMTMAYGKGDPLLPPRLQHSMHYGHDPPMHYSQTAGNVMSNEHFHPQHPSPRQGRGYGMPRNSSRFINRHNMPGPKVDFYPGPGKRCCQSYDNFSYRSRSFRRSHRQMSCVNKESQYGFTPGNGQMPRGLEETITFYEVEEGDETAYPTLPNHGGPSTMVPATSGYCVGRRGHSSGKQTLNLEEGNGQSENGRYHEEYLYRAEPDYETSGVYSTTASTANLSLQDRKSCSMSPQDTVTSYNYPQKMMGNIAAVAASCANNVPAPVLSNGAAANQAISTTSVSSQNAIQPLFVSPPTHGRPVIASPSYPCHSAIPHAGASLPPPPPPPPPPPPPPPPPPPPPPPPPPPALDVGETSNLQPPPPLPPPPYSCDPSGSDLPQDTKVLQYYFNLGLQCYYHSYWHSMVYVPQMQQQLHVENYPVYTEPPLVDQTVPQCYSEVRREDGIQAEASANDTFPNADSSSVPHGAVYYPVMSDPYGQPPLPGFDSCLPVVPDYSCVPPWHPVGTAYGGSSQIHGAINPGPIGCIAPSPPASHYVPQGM
How it was run: (§1)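 Lysate from HEK293T cells, 495 µg per sample in Tris/CHAPS/IGEPAL buffer with protease inhibitors, was treated for 3 h in triplicate with fragment at 200 µM or vehicle. Biotin-Ahx-Ub-VS was next added at 0.5 µM final for 1 h. The labelled DUBs were enriched with NeutrAvidin, digested with LysC and trypsin, and run by diaPASEF LC-MS/MS, with values given as average log2 fragment/vehicle ratios by unpaired t-test on global-median-normalised Spectronaut quantities of proteins with ≥2 unique peptides.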

ATXN3 = ATXN3 (UniProt P54252)
How it was run: as §1

BAP1 = biological target: T2, BAP1 (UniProt Q92560)
T2 sequence (whole entry): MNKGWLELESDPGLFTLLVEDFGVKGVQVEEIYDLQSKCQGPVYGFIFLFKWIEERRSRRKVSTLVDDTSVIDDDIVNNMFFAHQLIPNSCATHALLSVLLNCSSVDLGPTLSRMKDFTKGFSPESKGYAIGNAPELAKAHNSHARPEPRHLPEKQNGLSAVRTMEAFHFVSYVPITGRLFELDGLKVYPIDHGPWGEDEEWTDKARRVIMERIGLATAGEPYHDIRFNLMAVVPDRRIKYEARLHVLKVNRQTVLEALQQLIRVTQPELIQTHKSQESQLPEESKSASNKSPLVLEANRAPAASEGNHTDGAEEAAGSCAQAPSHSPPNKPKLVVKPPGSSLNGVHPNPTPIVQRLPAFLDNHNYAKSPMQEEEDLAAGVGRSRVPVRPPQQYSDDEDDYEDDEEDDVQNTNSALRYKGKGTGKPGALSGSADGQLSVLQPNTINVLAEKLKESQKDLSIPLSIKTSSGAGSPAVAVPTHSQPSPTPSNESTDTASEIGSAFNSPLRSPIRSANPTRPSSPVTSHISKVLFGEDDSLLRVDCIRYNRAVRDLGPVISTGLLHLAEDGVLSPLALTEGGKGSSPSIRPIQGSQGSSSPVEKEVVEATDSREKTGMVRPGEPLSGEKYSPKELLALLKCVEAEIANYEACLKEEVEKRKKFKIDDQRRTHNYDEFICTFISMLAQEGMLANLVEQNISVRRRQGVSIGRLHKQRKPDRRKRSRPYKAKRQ
How it was run: as §1

EIF3F = EIF3F (UniProt O00303)
How it was run: as §1

EIF3H = EIF3H (UniProt O15372)
How it was run: as §1

FAM105A = biological target: T3, FAM105A (UniProt Q9NUU6)
T3 sequence (whole entry): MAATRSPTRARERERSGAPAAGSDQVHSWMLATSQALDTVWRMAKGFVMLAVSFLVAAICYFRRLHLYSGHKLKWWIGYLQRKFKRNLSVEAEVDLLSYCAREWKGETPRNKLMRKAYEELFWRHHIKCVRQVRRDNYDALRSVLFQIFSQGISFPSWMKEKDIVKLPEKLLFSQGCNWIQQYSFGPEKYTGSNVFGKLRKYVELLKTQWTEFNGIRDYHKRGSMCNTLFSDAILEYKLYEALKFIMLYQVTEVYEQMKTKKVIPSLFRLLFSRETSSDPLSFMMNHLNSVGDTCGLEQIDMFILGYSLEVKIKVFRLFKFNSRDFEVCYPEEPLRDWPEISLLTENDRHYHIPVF
How it was run: as §1

OTUB1 = OTUB1 (UniProt Q96FW1)
How it was run: as §1

OTUD4 = biological target: T4, OTUD4 (UniProt Q01804)
T4 sequence (whole entry): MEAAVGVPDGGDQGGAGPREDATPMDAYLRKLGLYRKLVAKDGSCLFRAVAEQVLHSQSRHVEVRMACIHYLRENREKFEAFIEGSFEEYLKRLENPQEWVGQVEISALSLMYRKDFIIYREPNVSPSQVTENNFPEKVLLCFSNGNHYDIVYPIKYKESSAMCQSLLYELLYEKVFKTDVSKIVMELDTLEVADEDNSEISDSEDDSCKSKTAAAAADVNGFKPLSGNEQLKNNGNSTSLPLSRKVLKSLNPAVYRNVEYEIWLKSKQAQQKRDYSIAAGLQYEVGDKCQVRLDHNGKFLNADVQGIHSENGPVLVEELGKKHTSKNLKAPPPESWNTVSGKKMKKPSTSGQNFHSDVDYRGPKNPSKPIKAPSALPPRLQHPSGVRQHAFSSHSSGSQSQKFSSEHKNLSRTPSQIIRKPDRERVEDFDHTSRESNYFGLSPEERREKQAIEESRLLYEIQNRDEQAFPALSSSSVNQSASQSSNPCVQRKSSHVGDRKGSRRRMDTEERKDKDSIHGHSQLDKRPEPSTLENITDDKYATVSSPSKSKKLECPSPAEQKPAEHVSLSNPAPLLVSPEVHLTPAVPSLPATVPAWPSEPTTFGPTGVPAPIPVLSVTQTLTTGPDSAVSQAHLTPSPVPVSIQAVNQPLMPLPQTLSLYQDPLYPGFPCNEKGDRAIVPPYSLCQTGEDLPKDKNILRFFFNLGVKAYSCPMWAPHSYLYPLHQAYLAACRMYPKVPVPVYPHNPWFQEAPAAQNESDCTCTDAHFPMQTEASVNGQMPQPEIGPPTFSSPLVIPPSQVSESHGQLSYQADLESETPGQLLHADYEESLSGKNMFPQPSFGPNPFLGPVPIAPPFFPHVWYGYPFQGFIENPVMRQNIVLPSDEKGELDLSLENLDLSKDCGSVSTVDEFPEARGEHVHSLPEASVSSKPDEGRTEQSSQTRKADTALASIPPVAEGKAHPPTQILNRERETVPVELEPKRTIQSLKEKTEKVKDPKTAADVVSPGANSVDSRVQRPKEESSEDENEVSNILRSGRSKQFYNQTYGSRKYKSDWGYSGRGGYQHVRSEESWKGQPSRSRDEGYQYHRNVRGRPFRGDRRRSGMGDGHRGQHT
How it was run: as §1

OTUD5 = biological target: T5, OTUD5 (UniProt Q96G74)
T5 sequence (whole entry): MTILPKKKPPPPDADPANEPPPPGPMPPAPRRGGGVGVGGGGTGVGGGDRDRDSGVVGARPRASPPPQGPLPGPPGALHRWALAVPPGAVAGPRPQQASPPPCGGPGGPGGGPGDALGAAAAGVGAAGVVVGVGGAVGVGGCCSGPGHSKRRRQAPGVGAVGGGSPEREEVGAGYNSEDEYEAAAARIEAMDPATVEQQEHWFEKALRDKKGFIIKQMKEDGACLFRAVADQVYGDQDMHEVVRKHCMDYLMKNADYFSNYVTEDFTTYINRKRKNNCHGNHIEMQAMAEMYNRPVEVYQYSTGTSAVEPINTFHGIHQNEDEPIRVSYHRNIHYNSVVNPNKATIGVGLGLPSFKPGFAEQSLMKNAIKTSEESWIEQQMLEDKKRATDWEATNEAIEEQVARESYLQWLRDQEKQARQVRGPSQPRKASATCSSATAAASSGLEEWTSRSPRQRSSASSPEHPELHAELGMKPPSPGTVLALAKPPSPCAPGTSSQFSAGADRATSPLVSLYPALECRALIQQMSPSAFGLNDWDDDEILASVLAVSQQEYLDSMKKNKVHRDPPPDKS
How it was run: as §1

Measured: log2 ratio of Biotin-Ahx-Ub-VS probe labelling

Sequence of OTUB1 (Q96FW1 whole entry): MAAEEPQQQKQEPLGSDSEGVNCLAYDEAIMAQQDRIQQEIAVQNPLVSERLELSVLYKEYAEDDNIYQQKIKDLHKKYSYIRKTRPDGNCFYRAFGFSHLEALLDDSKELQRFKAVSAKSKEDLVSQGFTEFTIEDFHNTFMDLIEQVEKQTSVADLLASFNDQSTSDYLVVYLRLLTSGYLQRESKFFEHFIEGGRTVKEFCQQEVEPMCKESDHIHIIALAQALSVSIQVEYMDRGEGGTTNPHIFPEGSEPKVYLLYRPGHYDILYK
Sequence of ATXN3 (P54252 whole entry): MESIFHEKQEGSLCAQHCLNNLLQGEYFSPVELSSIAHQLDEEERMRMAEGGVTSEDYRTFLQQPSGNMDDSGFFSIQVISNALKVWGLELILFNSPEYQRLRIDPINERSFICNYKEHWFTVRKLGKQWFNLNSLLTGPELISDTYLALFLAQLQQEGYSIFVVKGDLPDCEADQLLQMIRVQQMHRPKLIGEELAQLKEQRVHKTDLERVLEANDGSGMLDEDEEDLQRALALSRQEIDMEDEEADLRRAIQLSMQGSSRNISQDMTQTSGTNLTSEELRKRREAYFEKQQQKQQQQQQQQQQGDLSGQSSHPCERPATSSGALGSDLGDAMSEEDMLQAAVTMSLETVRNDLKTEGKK
Sequence of EIF3F (O00303 whole entry): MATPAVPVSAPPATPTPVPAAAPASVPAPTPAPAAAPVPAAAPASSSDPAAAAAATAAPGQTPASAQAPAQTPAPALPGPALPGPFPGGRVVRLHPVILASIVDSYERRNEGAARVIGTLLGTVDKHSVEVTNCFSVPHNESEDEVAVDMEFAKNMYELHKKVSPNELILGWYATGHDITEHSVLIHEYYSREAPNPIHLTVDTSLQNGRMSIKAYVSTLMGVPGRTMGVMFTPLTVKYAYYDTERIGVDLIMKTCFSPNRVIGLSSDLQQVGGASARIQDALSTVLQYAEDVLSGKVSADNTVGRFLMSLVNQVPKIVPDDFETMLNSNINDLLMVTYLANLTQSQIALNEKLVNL
Sequence of EIF3H (O15372 whole entry): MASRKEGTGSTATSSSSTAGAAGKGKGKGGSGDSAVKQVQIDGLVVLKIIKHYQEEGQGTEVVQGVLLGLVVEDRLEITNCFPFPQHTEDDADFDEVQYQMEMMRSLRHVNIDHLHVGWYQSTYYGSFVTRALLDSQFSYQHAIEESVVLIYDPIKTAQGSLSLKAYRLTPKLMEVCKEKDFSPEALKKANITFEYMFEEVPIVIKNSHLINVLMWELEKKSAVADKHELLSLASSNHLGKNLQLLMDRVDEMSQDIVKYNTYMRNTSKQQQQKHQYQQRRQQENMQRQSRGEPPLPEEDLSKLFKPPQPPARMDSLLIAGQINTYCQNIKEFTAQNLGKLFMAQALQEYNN

CN1C(=O)c2ccc(NC(=O)CCl)cc2C1=O
inactive: ALG13 0.35 | ATXN3 -0.464 | EIF3F -0.166 | EIF3H 0.319 | FAM105A -0.33 | OTUB1 0.0722 | OTUD4 -0.313 | OTUD5 -0.621
active: BAP1 -3.58
